Experimental findings from PubChem BioAssay (EPA / NIEHS) are described below.

Active and inactive are the calls of the source. The calls were made as follows: active = hit-call score of the fitted dose curve at least 0.9, where 1 is the maximum; inactive = score below 0.9.

By AC50 is commonly meant the concentration at which the activity in the assay is half-maximal.

Read-out in assay [1]: Human Leukocyte Antigen - DR isotype (HLADR), HLA-DRA (gene 3122)
Briefly: BSK_CASM3C_HLADR: BioMAP Diversity Plus: CASM3C Assay for Human Leukocyte Antigen - DR isotype (HLADR) Biomarker Activity (AID 2283043).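 Also: cell-surface HLA-DR protein level quantified by ELISA.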 Particulars: primary human coronary artery smooth muscle cells; actives raise or lower the signal.

Read-out in assay [2]: Macrophage colony-stimulating factor (MCSF), CSF1 (gene 1435)
Nature of the assay: BSK_CASM3C_MCSF: BioMAP Diversity Plus: CASM3C Assay for Macrophage colony-stimulating factor (MCSF) Biomarker Activity (AID 2283044).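 Also: M-CSF protein amount quantified by ELISA after 24 h exposure.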 As to conditions: primary human coronary artery smooth muscle cells; actives raise or lower the signal.

Read-out in assay [3]: Low-density lipoprotein receptor (LDLR), LDLR (gene 3949)
Nature of the assay: BSK_CASM3C_LDLR: BioMAP Diversity Plus: CASM3C Assay for Low-density lipoprotein receptor (LDLR) Biomarker Activity (AID 2283045).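 Also: LDLR protein level on the cell surface quantified by ELISA.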 Particulars: primary human coronary artery smooth muscle cells; actives raise or lower the signal.

Read-out in assay [4]: Monocyte Chemoattractant Protein-1 (MCP1), CCL2 (gene 6347)
Nature of the assay: BSK_CASM3C_MCP1: BioMAP Diversity Plus: CASM3C Assay for Monocyte Chemoattractant Protein-1 (MCP1) Biomarker Activity (AID 2283046).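 Also: MCP-1 level quantified by ELISA 24 h after dosing.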 Particulars: primary human coronary artery smooth muscle cells; actives raise or lower the signal.

The nature of assay [5]: BSK_CASM3C_Proliferation: Cell Proliferation Assessment in the BioMAP Diversity Plus: CASM3C Assay (AID 2283047).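 Also: sulforhodamine B total protein stain as relative cell number at 560 nm; sub-confluent cells exposed 48 h before staining; fitted both ways against DMSO so gain or loss of cell number.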 As to conditions: primary human coronary artery smooth muscle cells.
Read-out in assay [6]: Monokine induced gamma interferon (MIG), CXCL9 (gene 4283)
Briefly: BSK_CASM3C_MIG: BioMAP Diversity Plus: CASM3C Assay for Monokine induced gamma interferon (MIG) Biomarker Activity (AID 2283048).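 Also: MIG protein level measured by ELISA.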 As to conditions: primary human coronary artery smooth muscle cells; actives raise or lower the signal.

Read-out in assay [7]: serum amyloid A (SAA), SAA1 (gene 6288)
Briefly: BSK_CASM3C_SAA: BioMAP Diversity Plus: CASM3C Assay for serum amyloid A (SAA) Biomarker Activity (AID 2283049).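 Also: SAA protein level quantified by ELISA.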 Particulars: primary human coronary artery smooth muscle cells; actives raise or lower the signal.

The nature of assay [8]: BSK_CASM3C_SRB: Viability Assessment in the BioMAP Diversity Plus: CASM3C Assay (AID 2283050).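 Also: cells exposed to compound for 24 h.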 Particulars: primary human coronary artery smooth muscle cells.
Read-out in assay [9]: Thrombomodulin, THBD (gene 7056)
Nature of the assay: BSK_CASM3C_Thrombomodulin: BioMAP Diversity Plus: CASM3C Assay for Thrombomodulin Biomarker Activity (AID 2283051).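 Also: thrombomodulin protein level measured by ELISA 24 h after dosing.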 As to conditions: primary human coronary artery smooth muscle cells; actives raise or lower the signal.

Read-out in assay [10]: Tissue Factor, F3 (gene 2152)
Briefly: BSK_CASM3C_TissueFactor: BioMAP Diversity Plus: CASM3C Assay for Tissue Factor Biomarker Activity (AID 2283052).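 Also: cell surface tissue factor protein level read by ELISA.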 As to conditions: primary human coronary artery smooth muscle cells; actives raise or lower the signal.

Read-out in assay [11]: Interferon-gamma inducible Protein 10 (IP10), CXCL10 (gene 3627)
Briefly: BSK_hDFCGF_IP10: BioMAP Diversity Plus: hDFCGF Assay for Interferon-gamma inducible Protein 10 (IP10) Biomarker Activity (AID 2283053). Particulars: primary human foreskin fibroblasts; actives raise or lower the signal. In a few lines:
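IP-10 levels, quantified by ELISA, are taken from human foreskin fibroblast cultures 24 h after chemical treatment, with DMSO serving as negative control and baseline for bidirectional analysis.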

Read-out in assay [12]: Urokinase-type plasminogen activator receptor (uPAR), PLAUR (gene 5329)
Briefly: BSK_CASM3C_uPAR: BioMAP Diversity Plus: CASM3C Assay for Urokinase-type plasminogen activator receptor (uPAR) Biomarker Activity (AID 2283054).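 Also: cell-surface uPAR protein level quantified by ELISA.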 As to conditions: primary human coronary artery smooth muscle cells; actives raise or lower the signal.

Read-out in assay [13]: Vascular cell adhesion molecule 1 (VCAM1), VCAM1 (gene 7412)
Nature of the assay: BSK_CASM3C_VCAM1: BioMAP Diversity Plus: CASM3C Assay for Vascular cell adhesion molecule 1 (VCAM1) Biomarker Activity (AID 2283055).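 Also: VCAM-1 protein level quantified by ELISA on the cells.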 As to conditions: primary human coronary artery smooth muscle cells; actives raise or lower the signal.

Read-out in assay [14]: Epidermal growth factor receptor (EGFR), EGFR (gene 1956)
Briefly: BSK_hDFCGF_EGFR: BioMAP Diversity Plus: hDFCGF Assay for Epidermal growth factor receptor (EGFR) Biomarker Activity (AID 2283057). As to conditions: primary human foreskin fibroblasts; actives raise or lower the signal. In a few lines:
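Measured by ELISA: EGFR levels on primary human foreskin fibroblasts 24 h after chemical treatment, analysed relative to DMSO with bidirectional fitting.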

Read-out in assay [15]: Interleukin-8 (IL8), CXCL8 (gene 3576)
Nature of the assay: BSK_hDFCGF_IL8: BioMAP Diversity Plus: hDFCGF Assay for Interleukin-8 (IL8) Biomarker Activity (AID 2283058). Particulars: primary human foreskin fibroblasts; actives raise or lower the signal. In a few lines: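 Primary human foreskin fibroblasts (hDFCGF system) dosed with chemical; IL-8 measured by ELISA 24 hours later. Bidirectional curve fitting relative to DMSO baseline; cytotoxicity tracked in parallel cultures by SRB total protein staining.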

Assay [16] in a line: BSK_hDFCGF_Proliferation: Cell Proliferation Assessment in the BioMAP Diversity Plus: hDFCGF Assay (AID 2283059).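 Also: curves fitted for both rise and fall of signal versus DMSO baseline.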 Particulars: primary human foreskin fibroblasts. In a few lines:
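Primary human foreskin fibroblasts, sub-confluent; […]; 10% TCA fix, 0.1% SRB stain, A560 total protein. Gain/loss fitted bidirectionally vs DMSO control.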

Read-out in assay [17]: Macrophage colony-stimulating factor (MCSF), CSF1 (gene 1435)
Nature of the assay: BSK_hDFCGF_MCSF: BioMAP Diversity Plus: hDFCGF Assay for Macrophage colony-stimulating factor (MCSF) Biomarker Activity (AID 2283060). Particulars: primary human foreskin fibroblasts; actives raise or lower the signal. In a few lines: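 Human foreskin fibroblast primary cultures; M-CSF measured by ELISA 24 hours after chemical dosing. Bidirectional fitting relative to DMSO, with overt cytotoxicity tracked by parallel SRB total-protein staining (0.1% SRB, 10% TCA fixation, 560 nm).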

A short description of assay [18]: BSK_hDFCGF_SRB: Viability Assessment in the BioMAP Diversity Plus: hDFCGF Assay (AID 2283061).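 Also: cells exposed to compound for 24 h before the read.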 As to conditions: primary human foreskin fibroblasts. In a few lines: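 Human foreskin fibroblasts in 96-well plates were treated 24 h. Total protein was measured by 0.1% SRB staining after 10% TCA fixation, read at 560 nm. Data were fitted bidirectionally against DMSO.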

Read-out in assay [19]: Collagen III, COL3A1 (gene 1281)
Nature of the assay: BSK_hDFCGF_CollagenIII: BioMAP Diversity Plus: hDFCGF Assay for Collagen III Biomarker Activity (AID 2283056). Particulars: primary human foreskin fibroblasts; actives raise or lower the signal. In a few lines:
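Human foreskin fibroblast primary cultures sampled 24 h after dosing; Collagen III quantified by ELISA. Signal fitted bidirectionally against DMSO baseline.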

Read-out in assay [20]: TIMP metallopeptidase inhibitor 1 (TIMP1), TIMP1 (gene 7076)
Nature of the assay: BSK_hDFCGF_TIMP1: BioMAP Diversity Plus: hDFCGF Assay for TIMP metallopeptidase inhibitor 1 (TIMP1) Biomarker Activity (AID 2283062). Particulars: primary human foreskin fibroblasts; actives raise or lower the signal. In a few lines:
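Human foreskin fibroblast primary cultures dosed for 24 h; secreted/surface TIMP-1 quantified by ELISA. Bidirectional curve fitting against DMSO baseline; cytotoxicity tracked in parallel cultures by SRB total-protein staining.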

Consider `O=C1CN(N=Cc2ccc([N+](=O)[O-])o2)C(=O)N1`, for which the result in assay [1], in assay [2], in assay [3], in [4], in [5] and in assay [6] was inactive. In addition, the result in assay [7], in assay [8], in assay [9], in [10], in assay [11] and in [12] was inactive. Further, the result in assay [13], in assay [14], in assay [15], in assay [17] and in [18] was inactive. Further, in [16], the AC50 was 30.6 µM (active).

Regarding `NC(=O)N(O)[C@@H]1COc2cc(OCc3ccccc3)ccc21`, the outcome in [1], in assay [2], in [3], in [4], in assay [5] and in assay [6] was inactive. Besides, the outcome in [7], in assay [8], in assay [9], in assay [10], in [11] and in assay [12] was inactive. For the same molecule, the outcome in [19], in assay [15], in assay [16] and in assay [18] was inactive. Besides, the concentration at half-maximal activity (AC50) in assay [13] is 10.2 µM (active).

In the case of `CCCOc1ccc(S(=O)(=O)N2CCN(CC)CC2)cc1-c1nc2c(CC)n(Cc3ccccn3)nc2c(=O)[nH]1`, the AC50 in [1] was 3.97 µM (active). In addition, the result in [2], in assay [3], in assay [4], in [5], in [6] and in assay [7] was inactive. Also, the outcome in assay [8], in assay [9], in [10], in assay [11], in [12] and in assay [13] was inactive. Also, the result in assay [19], in assay [15], in [16], in [17], in assay [18] and in assay [20] was inactive.

As for `Cc1cccc(O)c1C`, the result in assay [1], in assay [2], in assay [3], in [4], in assay [5] and in assay [6] was inactive. Further, the outcome in assay [7], in assay [8], in assay [9], in assay [10], in [11] and in assay [12] was inactive. The outcome in assay [13], in [19], in [15], in assay [16], in assay [17] and in assay [18] was inactive.

As to `NC(=O)NN=Cc1ccc([N+](=O)[O-])o1`, the outcome in [1], in [2], in [3], in assay [4], in [5] and in assay [6] was inactive. In addition, the result in [7], in assay [8], in assay [9], in [10], in assay [11] and in assay [12] was inactive. Further, the outcome in assay [13], in assay [19], in assay [14], in [15], in assay [18] and in assay [20] was inactive. The AC50 in assay [16] is 27.8 µM (active).

Take `CCOc1ccc2[nH]cc(C(=O)NCc3ccccc3)c(=O)c2n1`: the outcome in assay [1], in assay [2], in assay [3], in assay [4], in assay [5] and in assay [6] was inactive. The outcome in [7], in assay [8], in assay [9], in [10], in assay [11] and in [12] was inactive. For the same molecule, the result in [13], in [19], in assay [15], in assay [16], in assay [17] and in assay [18] was inactive. Besides, the AC50 in assay [14] is 3.97 µM (active).

`CCCCOC(=O)c1ccccc1`: the outcome in assay [1], in assay [2], in assay [3], in [4], in assay [5] and in assay [6] was inactive. Further, the result in assay [7], in assay [8], in assay [9], in [10], in [11] and in assay [12] was inactive. Also, the outcome in [13], in assay [19], in [15], in [16], in assay [18] and in assay [20] was inactive.
